Laboratory results as given in ChEMBL document CHEMBL4513147, “CO-ADD screening of Armstrong State University (GA, USA) compounds”.
The whole screen tested about 21,000 compounds, of which fewer than 10 showed an effect of 50% or more. These entries were drawn from the full list. Potency and affinity values are given separately.

tested on: Acinetobacter baumannii; details: Concentration 32 ug.mL-1; ASSAY_TEST Inhibition of Bacterial Growth; detection method Absorption (OD600); MEDIA CAMHB; plate type 384well; NBS; CORNING #3640; time 18 hr

| Compound | Inhibition |
| --- | --- |
| COc1ccc2c(c1)CCC(=Cc1cccnc1Br)C2=O | -2.26% |
